In the library only some 2.8% were active in any assay of this set; here they are far more common.
KDM5B inhibitor = Primary screen for KDM5B Histone Demethylases FDH-coupled qHTS. Lysine-specific demethylase 5B (Homo sapiens), Q9UGL1. KDM5B demethylase, FDH-coupled NADH fluorescence (FDH is formaldehyde dehydrogenase). hit rate 2.6% among 220,000. Potency, µM (titrated, usually from 57.7 µM), hits mostly inhibitors; also: potency is read from the fitted curve at half-maximal effect; 0% is about no effect; nearly all actives have a fitted effect of over 70% in size
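Inhibition is measured as reduced NADH fluorescence generation from FDH coupling to formaldehyde release. Truncated KDM5BΔAP at 200 nM final acts on H3K4me3 peptide (12.5 µM in substrate mix) in pH 7.5 HEPES buffer with Tween-20, 30 min, room temperature.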
HEK293 viab = GF-AFC viability counterscreen for inhibitors of alpha-synuclein gene (SNCA) expression; hit rate 0.12% among 150,000; AID 1671193, 2021; Potency, µM (series often up to 57.1 µM), inactives show at the top dose activity change, negative = cytotoxicity, most hits filed as cytotoxic; HEK-293-SNCA-luc viability, GF-AFC fluorescence, 24 h;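 also: potency is read from the fitted curve at half-maximal effect; 0% = DMSO-treated cells and -100% = medium-only wells without cells; nearly all actives have a fitted effect of over 30% in size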
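Cytotoxicity counterscreen: after 24 h compound treatment of genome-edited SNCA-luciferase HEK-293 cells, live-cell protease substrate GF-AFC read by fluorescence after 30 min; activity scaled between DMSO (0%) and medium-only (-100%), curves Hill-fitted.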
SNCA expr inh = Primary qHTS assay for inhibitors of alpha-synuclein gene (SNCA) expression; Potency, µM (titrated, usually from 57.2 µM), for the others: top-dose activity change, negative = inhibition, most hits filed as inhibitors; HEK-293 SNCA-luciferase knock-in, luminescence, 24 h; hit rate 0.17% among 140,000; AID 1671194, 2021;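 also: potency is read from the fitted curve at half-maximal effect; plate controls were DMSO cells for no effect and cell-free wells for full effect; nearly all actives have a fitted effect of over 45% in size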
IP6K1 inhibitor = Primary qHTS assay for small molecule inhibitors of Inositol hexaphosphate kinase 1 (IP6K1) | Inositol hexakisphosphate kinase 1 (Homo sapiens), Q92551 | IP6K1 kinase, ADP-Glo luminescence, 2 h; hits give low values | activity change, % (series mostly up to about 58 µM) | hit rate 0.81% among 140,000; in the data active = activity change below about -25%; also: % is scaled to controls: 0 for no effect and ±100 for the full control effect
Target sequence (Q92551 whole entry, looked up): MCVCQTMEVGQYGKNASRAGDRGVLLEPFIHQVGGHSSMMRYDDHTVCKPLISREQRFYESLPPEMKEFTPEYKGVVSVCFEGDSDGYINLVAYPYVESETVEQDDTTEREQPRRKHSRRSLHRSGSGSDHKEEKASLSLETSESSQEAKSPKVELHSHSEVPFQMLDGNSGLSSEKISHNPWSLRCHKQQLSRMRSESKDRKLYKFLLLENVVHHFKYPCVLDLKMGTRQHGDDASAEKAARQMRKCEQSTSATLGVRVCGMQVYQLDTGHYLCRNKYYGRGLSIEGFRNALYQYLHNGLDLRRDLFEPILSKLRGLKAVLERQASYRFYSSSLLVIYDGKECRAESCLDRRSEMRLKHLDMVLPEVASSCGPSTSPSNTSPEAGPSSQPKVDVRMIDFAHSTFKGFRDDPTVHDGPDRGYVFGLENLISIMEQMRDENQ
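ADP-Glo luminescence measures ADP made by human IP6K1 during a 2 h RT reaction with ATP/IP6 (mix at 1.3 mM/130 uM); top library doses 57.5 and 19.1 uM final.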
Active calls of the source: *; [ ] = another dose, or the depositor's remark. Unless noted, calls follow the shape of the dose curve; as a rule, active = well fitted curve in the direction sought with a large enough effect; inconclusive = small, poorly fitted or top-dose-only effect, or another doubt; inactive = no such curve, though single readings can be large; an effect the other way counts as inactive or inconclusive.

How did O=C(Cn1nc2c(cc1=O)CCCCC2)NC1CCCc2c1[nH]c1ccccc21 (configuration not stated) do in these assays?
KDM5B inhibitor: 28µM*; HEK293 viab: -14%; SNCA expr inh: -26%; IP6K1 inhibitor: -7

Results for COCCn1ccc2c(C3=CCOCC3)nc(-c3cccc(C(N)=O)c3)cc21 ?
KDM5B inhibitor: 32µM*; HEK293 viab: inconclusive; SNCA expr inh: 20%[87.6 µM]; IP6K1 inhibitor: 15

What do the screens show for `COc1cc2c(NC3CCN(C(C)C)CC3)nc(N3CCC(F)(F)CC3)nc2cc1OCCCN1CCCC1`?
HEK293 viab: 24µM*; IP6K1 inhibitor: -16

What do the screens show for `COc1ccc(Cn2c(=O)c3ccnn3c3ccc(C(=O)NCc4cccnc4)cc32)cc1`?
KDM5B inhibitor: inconclusive; HEK293 viab: 1%; SNCA expr inh: -9%; IP6K1 inhibitor: 8

How did COc1ccccc1-c1nc(C(=O)NCc2cccs2)n2ccccc12 do in these assays?
KDM5B inhibitor: inconclusive; HEK293 viab: -6%; SNCA expr inh: 42%; IP6K1 inhibitor: 36

Results for C=CCN(CC=C)C(=O)COc1cc(O)c2c(=O)cc(-c3ccccc3)oc2c1 ?
KDM5B inhibitor: inactive

Results for C[C@@H](NC(=O)c1ccc(Cl)cc1)c1onc(-c2ccc(F)cc2)c1C(=O)O ?
KDM5B inhibitor: inactive; HEK293 viab: 4%[87.6 µM]; SNCA expr inh: 7%[87.6 µM]; IP6K1 inhibitor: -2

What do the screens show for `O=c1c2nc(-c3ccccc3C(F)(F)F)ccc2ncn1C1CC1`?
KDM5B inhibitor: inactive; HEK293 viab: 2%[87.6 µM]; SNCA expr inh: 8%[87.6 µM]; IP6K1 inhibitor: 8

Results for Cn1c(=O)c2c(nc(N3CCCCC3)n2CCSc2nnnn2-c2ccccc2)n(C)c1=O ?
KDM5B inhibitor: inactive

How did CN1Cc2cccn2CC1CNC(=O)c1ccccc1F (configuration not stated) do in these assays?
KDM5B inhibitor: inconclusive; HEK293 viab: 3%; SNCA expr inh: -16%; IP6K1 inhibitor: -6

How did c1coc(-c2ccnc(N[C@H]3CO[C@H]4[C@@H]3OC[C@@H]4NCC3CCCCC3)n2)c1 do in these assays?
KDM5B inhibitor: 32µM*; HEK293 viab: -8%[87.6 µM]; SNCA expr inh: 3%[87.6 µM]; IP6K1 inhibitor: 0

Results for CC(=O)Nc1ccc(NC(=O)CSc2nc(C3CC3)n(-c3ccccc3)n2)cc1 ?
KDM5B inhibitor: inactive

Results for Cn1nc(C2CCNC2)c2c(C(=O)NCc3ccc(F)cc3)cc(C3CC3)nc21 (configuration not stated) ?
KDM5B inhibitor: 79µM*; HEK293 viab: 3%; SNCA expr inh: -3%; IP6K1 inhibitor: -1

What do the screens show for `CNC(=O)C1CCN(C(=O)c2ccc(-c3ncc4cnc(-c5ccccc5)cn34)cc2)CC1`?
KDM5B inhibitor: 22µM*; HEK293 viab: 3%; SNCA expr inh: 12%; IP6K1 inhibitor: 2

Results for C=CCNC(=O)c1cccc2c(C)nnn12 ?
KDM5B inhibitor: 32µM*; HEK293 viab: 2%[87.6 µM]; SNCA expr inh: 125%[87.6 µM]; IP6K1 inhibitor: 7

What do the screens show for `Cc1ccc(C2=NC3(CCN(C(=O)c4cc(F)ccc4Cl)CC3)ON2)cc1`?
KDM5B inhibitor: inactive; HEK293 viab: -6%; SNCA expr inh: 95%; IP6K1 inhibitor: 16

Results for Cc1cc(=O)oc2cc(OCC(=O)Nc3ccc4ccccc4c3)ccc12 ?
KDM5B inhibitor: inactive

What do the screens show for `CC1(COc2cccnc2)COc2ccc(C(=O)NC3CCC(O)CC3)cc2N1` (configuration not stated)?
KDM5B inhibitor: 35µM*; HEK293 viab: 3%[87.6 µM]; SNCA expr inh: -25%[87.6 µM]; IP6K1 inhibitor: -2

What do the screens show for `COc1ccccc1-c1ccc(C(=O)N2C[C@@H](N(C)C)[C@H](C(C)C)C2)cc1`?
KDM5B inhibitor: 28µM*; HEK293 viab: -20%; SNCA expr inh: -13%; IP6K1 inhibitor: -17

Results for Cn1ccc2c(C(=O)NCCC(N)=O)nc(-c3cccc(C(F)(F)F)c3)cc21 ?
KDM5B inhibitor: 14µM*; HEK293 viab: -13%[87.6 µM]; SNCA expr inh: -17%[87.6 µM]; IP6K1 inhibitor: -2

Results for Cc1cccc(-n2nc(-c3c(C)nc4scc(CC(=O)NC(C)C)n4c3=O)cc2C)c1C ?
KDM5B inhibitor: 25µM*; HEK293 viab: 0%; SNCA expr inh: -5%; IP6K1 inhibitor: 10

Results for O=C(NC1CCCCC1)NC1CCN(C(=O)N2CC3CC(C2)[C@H]2CCCC(=O)N2C3)CC1 (some centres not stated) ?
KDM5B inhibitor: inactive; HEK293 viab: 1%; SNCA expr inh: 20%; IP6K1 inhibitor: 10

Results for c1ccc(Nc2cc3c(cn2)NCCN(Cc2ccsc2)C3)cc1 ?
KDM5B inhibitor: 35µM*; HEK293 viab: -14%[87.6 µM]; SNCA expr inh: 0%[87.6 µM]; IP6K1 inhibitor: -17

How did Cc1c(-c2ccccc2F)[nH]c2ccc(CNC(=O)C3CCCN(C(N)=O)C3)cc12 (configuration not stated) do in these assays?
KDM5B inhibitor: 28µM*; HEK293 viab: -13%; SNCA expr inh: 5%; IP6K1 inhibitor: 26

Results for Cc1ccc(C(=O)N2CCC(N3CCNC3=O)CC2)cc1 ?
KDM5B inhibitor: inactive; HEK293 viab: 5%[87.6 µM]; SNCA expr inh: -28%[87.6 µM]; IP6K1 inhibitor: -6

What do the screens show for `Cc1ccc(C(=O)N2CCCC(C(=O)N3CCC(c4nc5ccncc5[nH]4)CC3)C2)cc1` (configuration not stated)?
HEK293 viab: -7%; SNCA expr inh: -9%; IP6K1 inhibitor: -1

How did Cc1ccc(NC(=O)N2CCc3c(c4cc(F)ccc4n3C)C2)cc1 do in these assays?
KDM5B inhibitor: 14µM*; HEK293 viab: inconclusive; SNCA expr inh: 18%; IP6K1 inhibitor: -3

What do the screens show for `N#Cc1ccc(C[B][B][B][B][B][B][B][B][B][B]Cc2ccc(C#N)cc2)cc1`?
KDM5B inhibitor: inactive

What do the screens show for `O=C(NCC(F)(F)F)c1cc(C2CC2)nc2onc(C3CCNC3)c12` (configuration not stated)?
KDM5B inhibitor: 89µM*; HEK293 viab: 7%; SNCA expr inh: inconclusive; IP6K1 inhibitor: 1

Results for O=C(NCC1Cn2cccc2CN1Cc1cccnc1)Nc1ccccc1 (configuration not stated) ?
KDM5B inhibitor: inconclusive; HEK293 viab: -4%; SNCA expr inh: 17%; IP6K1 inhibitor: 5

What do the screens show for `Cc1noc2c(NC3CCN(C)CC3)cc(-c3cccc(C(F)(F)F)c3)nc12`?
KDM5B inhibitor: inactive; HEK293 viab: -11%[87.6 µM]; SNCA expr inh: 30%[87.6 µM]; IP6K1 inhibitor: -6

Results for O=C(NCc1ccnc2[nH]ccc12)c1ccccc1Cl ?
KDM5B inhibitor: 35µM*; HEK293 viab: 3%[87.6 µM]; SNCA expr inh: 8%[87.6 µM]; IP6K1 inhibitor: 10

How did CCOCC(=O)Nc1nn(-c2ccc(F)cc2)c2cccc(N3CCOC3=O)c12 do in these assays?
KDM5B inhibitor: 25µM*; HEK293 viab: 2%; SNCA expr inh: 40%; IP6K1 inhibitor: 3

What do the screens show for `COc1ccc(OC)c([S+](=O)([O-])c2nnn3c2nc(NC2CC2)c2ccccc23)c1`?
KDM5B inhibitor: inactive; HEK293 viab: 4%; SNCA expr inh: -18%; IP6K1 inhibitor: 11

Screening results as filed in PubChem BioAssay.
